Experiment [1] is described as follows: modulation of C. elegans fzo-1 (AID 1259413; call rule not given here;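 also: fzo-1 mutant C. elegans worms in liquid wells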). The following applies: C. elegans fzo-1 modulator screen, mean read-out; stronger effect = higher value.
Experiment [2] can be described thus: liver-stage malaria parasite growth inhibition, primary screen, cell-based, HepG2, luciferase luminescence, HepG2 viability (AID 624349; in the data active = parasite load remaining mostly below about 12%, no sharp cut-off; inactive = mostly above about 10%;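 also: 100% = mean of DMSO negative control wells on the same plate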). The following applies: P. berghei liver stage in HepG2, luciferase luminescence, concentration not given here; parasite load remaining: stronger effect = lower value; viability: measured here: HepG2 viability without parasites.
Experiment [3] in a line: Cy5 fluorescence interference with SSB-bound oligo, artefact control for HCV NS3 helicase inhibitor project, biochemical, NIH Clinical Collection, E. coli SSB (AID 743268; call rule not given here).
The test system of experiment [4] is Hepatitis C virus NS3 helicase. The experiment can be described thus: HCV NS3 helicase inhibitors, primary screen, biochemical, fluorescence polarization, NIH Clinical Collection (AID 743270; call rule not given here). The conditions noted are these: NS3 helicase binding to Cy5-dT15 DNA, stronger effect = higher value, concentration not given here. (In general: Polarisation of emitted light reports the rotation of a fluorescent probe.)

Experiment [5] addresses Single-stranded DNA-binding protein (Escherichia coli (strain K12)) (UniProt P0AGE0). Kind of experiment: E. coli SSB displacement from DNA, counter-screen for HCV NS3 helicase inhibitor project, biochemical, fluorescence polarization, NIH Clinical Collection (AID 743271; in the data active = inhibition above about 28%). The conditions noted are these: stronger effect = higher value, concentration not given here.
Experiment [6] in a line: fluorescence interference in NS3h assay format, artefact control for HCV NS3 helicase inhibitor project, biochemical, NIH Clinical Collection (AID 743272; call rule not given here;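 also: HCV NS3 helicase with a Cy5 labelled single stranded DNA probe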). The conditions noted are these: fluorescence interference counterscreen, stronger effect = lower value.
For a further experiment, the system named is F380Y. Kind of experiment: modulators of BK channel variants, profiling panel, selectivity assay, cell-based, U2OS BacMam, thallium flux, beta subunits (AID 1259406).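 Also: initial slope of Thallos dye fluorescence rise after thallium is added; log ratio against the mean of 0.3% DMSO vehicle wells on the same plate.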 The following applies: at 30 µM.
For the next experiment, the system named is F380Y/beta1. Described as above. The conditions noted are these: at 30 µM.
The subject of a further experiment is F380Y/beta2Delta. Described as above. The following applies: at 30 µM.
A further experiment concerns F380Y/beta4. The description is as above. The conditions noted are these: at 30 µM.
For experiment [7], the target named is Calcium-activated potassium channel subunit alpha-1 (Homo sapiens) + Leucine-rich repeat-containing protein 26 (Homo sapiens) (UniProt Q12791+Q2I0M4). The experiment is described as above. The conditions noted are these: F380Y/Slo1WT/gamma1, at 30 µM.
Calcium-activated potassium channel subunit alpha-1 (Homo sapiens) + Leucine-rich repeat-containing protein 26 (Homo sapiens), sequence (Q2I0M4 whole entry, looked up, one chain of several): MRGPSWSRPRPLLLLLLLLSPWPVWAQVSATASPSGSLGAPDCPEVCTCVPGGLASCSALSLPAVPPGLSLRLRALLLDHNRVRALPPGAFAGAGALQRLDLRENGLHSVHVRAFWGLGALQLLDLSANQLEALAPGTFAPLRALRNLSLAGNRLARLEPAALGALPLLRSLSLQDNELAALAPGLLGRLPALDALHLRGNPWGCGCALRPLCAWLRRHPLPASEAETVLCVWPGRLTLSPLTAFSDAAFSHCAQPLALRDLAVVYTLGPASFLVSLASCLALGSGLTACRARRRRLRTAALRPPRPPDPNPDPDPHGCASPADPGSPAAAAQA
The next experiment deals with R275C. The description is as above. The conditions noted are these: at 30 µM.
Another experiment deals with R275C/beta1. Described as above. The following applies: at 30 µM.
In a further experiment the test system is R275C/beta2Delta. The description is as above. The following applies: at 30 µM.
Another experiment relates to R275C/beta4. Described as above. The following applies: at 30 µM.
The next experiment concerns R275C/Slo1WT/beta2. The description is as above. The conditions noted are these: at 30 µM.
Experiment [8] is described as follows: sensitizers of A549 cells to miR-34 induction, primary screen, imaging, A549 dox-inducible miR-34, nuclei and caspase counts (AID 1347080;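 active = compounds whose cell count with miR-34 switched on is under 0.7 times the count with it off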). The following applies: A549 miR-34 inducible, Hoechst nuclei count, 48 h.
A short description of experiment [9]: viability rescue of complex I mutant cybrids, primary screen, cell-based, galactose medium, ATP luminescence (AID 1645843;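 active = z-score of at least 1.8 in each of two replicates, scored against plate mean and spread of sample wells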;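 also: positive z means more ATP and so rescue of galactose-driven cybrid death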). The conditions noted are these: complex I mutant cybrid cells, 72 h, stronger effect = higher value.
Experiment [10] concerns Neuropilin-2 / VEGF-C interaction (human). The experiment can be described thus: inhibitors of NRP2–VEGF-C binding, biochemical, microplate binding format, z-score (AID 743281; call rule not given here). The following applies: microplate NRP2/VEGF-C binding assay; stronger effect = lower value.
[11] abbreviates: stronger effect = lower value, cell number ratio, induced over uninduced.
The mark [12] stands for this setting: measured here: relative caspase fold change +Dox/-Dox.
Setting [13] is: measured here: total cells with miR-34 induction, stronger effect = lower value.
[14] abbreviates: measured here: total cells without miR-34 induction.

Calls of active or inactive are those of the source.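 The calls were made as follows, unless noted: active = thallium flux through the channel raised or lowered by more than 3 SD from vehicle-only wells, actives on both sides; inactive = the rest.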

Consider `CC1(C)O[C@@H]2C[C@H]3[C@@H]4CCC5=CC(=O)C=CC5(C)[C@@]4(F)[C@@H](O)CC3(C)C2(C(=O)CO)O1` (stereo not given in full), for which, in experiment [1], the mean signal is 258 (inactive).

On to `CC(=O)O[C@@]12CO[C@@H]1C[C@H](O)[C@@]1(C)C(=O)[C@H](O)C3=C(C)[C@@H](OC(=O)[C@H](O)[C@@H](NC(=O)OC(C)(C)C)c4ccccc4)C[C@](O)([C@@H](OC(=O)c4ccccc4)[C@H]21)C3(C)C`, for which the parasite load remaining in experiment [2] is 78.3% (inactive). Further, the viability in experiment [2] was found to be 76.2%. Also, the fluorescence ratio in experiment [3] is 0.95 (inactive); in experiment [6] it was 0.93 (inactive). For the same molecule, the figures for the inhibition in experiment [4] and in experiment [5] were 5.15% (inactive) and 9.14% (inactive), respectively. Also, the log fold change Tl+ flux was -0.0323 (inactive) in the experiment with F380Y; -0.0744 (inactive) in the experiment with F380Y/beta1; -0.0313 (inactive) in the experiment on F380Y/beta2Delta; -0.0802 (inactive) with F380Y/beta4; -0.035 (inactive) in [7]; -0.041 (inactive) with R275C. Also, the log fold change Tl+ flux was 0.104 (active) in the experiment with R275C/beta1, 0.0412 (inactive) in the experiment with R275C/beta2Delta, 0.0296 (inactive) in the experiment on R275C/beta4 and 0.000404 (inactive) in the experiment with R275C/Slo1WT/beta2.

`O=C1NC(=O)N(C2CC(O)C(CO)O2)CC1F` (stereo not given): the mean signal in experiment [1] was 241 (inactive).

For the molecule `CO[C@H]1C=CO[C@@]2(C)Oc3c(C)c(O)c4c(O)c(c5c(c4c3C2=O)NC2(CCN(CC(C)C)CC2)N=5)=NC(=O)C(C)=CC=C[C@H](C)[C@H](O)[C@@H](C)[C@@H](O)[C@@H](C)[C@H](OC(C)=O)[C@@H]1C`, in experiment [2], the parasite load remaining was 46.3% (inactive). Moreover, the viability in experiment [2] worked out at 56.4%. For the same molecule, the log fold change Tl+ flux is 0.00735 (inactive) with F380Y; -0.0974 (active) in the experiment on F380Y/beta1; -0.052 (inactive) in the experiment with F380Y/beta2Delta; -0.0911 (inactive) in the experiment on F380Y/beta4; -0.0288 (inactive) in experiment [7]; -0.134 (active) in the experiment with R275C. The log fold change Tl+ flux in the experiment with R275C/beta1 was 0.0366 (inactive); in the experiment with R275C/beta2Delta, -0.0385 (inactive); with R275C/beta4 it was 0.0214 (inactive); with R275C/Slo1WT/beta2 it was 0.0234 (inactive).

For `Cc1cc(=O)oc2cc(NC(=O)C3CCC(=O)N3)ccc12` (stereo not given), the parasite load remaining in [2] is 62.4% (inactive). Also, the viability in [2] is 136%. The fluorescence ratio is 0.96 (inactive) in [3] and 0.91 (inactive) in experiment [6]. Further, the inhibition was 1.36% (inactive) in experiment [4] and 11.7% (inactive) in experiment [5]. Further, the values for the fold change in experiment [8] (setting [11]) and in experiment [8] (setting [12]) were 0.953 (inactive) and 1.59, respectively. In addition, the cell count in experiment [8] (setting [13]) stood at 10900; in [8] (setting [14]) it was 11400. Besides, in experiment [9], the z-score is -0.335 (inactive). Further, the log fold change Tl+ flux was -0.00455 (inactive) in the experiment on F380Y; -0.0136 (inactive) in the experiment with F380Y/beta1; -0.0131 (inactive) in the experiment on F380Y/beta2Delta; 0.0184 (inactive) with F380Y/beta4; -0.00524 (inactive) in [7]; -0.000517 (inactive) in the experiment on R275C. In addition, the log fold change Tl+ flux in the experiment on R275C/beta1 was 0.0432 (inactive); in the experiment with R275C/beta2Delta, -0.00476 (inactive); with R275C/beta4 it was -0.0203 (inactive); in the experiment with R275C/Slo1WT/beta2 it was -0.0148 (inactive).

As to `CC1(C)O[C@@H]2C[C@H]3[C@@H]4C[C@H](F)C5=CC(=O)C=CC5(C)[C@H]4[C@@H](O)CC3(C)C2(C(=O)CO)O1` (stereo not given in full), the mean signal in [1] was 250 (inactive).

On to `CON=C(C(=O)N[C@@H]1C(=O)N2C(C(=O)O)=C(COC(N)=O)CS[C@H]12)c1ccco1`, for which the parasite load remaining in experiment [2] was 58.2% (inactive). Further, the viability in experiment [2] was found to be 88.2%. The fluorescence ratio is 1.07 (inactive) in experiment [3] and 1 (inactive) in [6]. For the same molecule, the inhibition was -4.09% (inactive) in experiment [4] and 10.2% (inactive) in experiment [5]. Also, the fold change in experiment [8] (setting [11]) is 0.935 (inactive); in [8] (setting [12]), 2.12. Further, the cell count came to 10600 in [8] (setting [13]) and 11300 in experiment [8] (setting [14]). Further, the z-score in experiment [9] was -0.2 (inactive). Moreover, the log fold change Tl+ flux in the experiment with F380Y was 0.0216 (inactive); in the experiment with F380Y/beta1, 0.0158 (inactive); in the experiment with F380Y/beta2Delta, 0.00116 (inactive); with F380Y/beta4, -0.0173 (inactive); in [7], -0.0114 (inactive); with R275C, -0.0247 (inactive). In addition, the log fold change Tl+ flux is -0.0484 (inactive) with R275C/beta1, -0.0289 (inactive) with R275C/beta2Delta, 0.0531 (inactive) in the experiment on R275C/beta4 and 0.0179 (inactive) with R275C/Slo1WT/beta2.

In the case of `C=CC1=C(C(=O)O)N2C(=O)[C@@H](NC(=O)C(=NOCC(=O)O)c3csc(N)n3)[C@H]2SC1`, the parasite load remaining in experiment [2] is 68.9% (inactive). Besides, in experiment [2], the viability worked out at 69.9%. Besides, the fluorescence ratio in experiment [3] was 1.01 (inactive); in [6], 0.95 (inactive). The inhibition was 27.7% (active) in experiment [4] and 94.9% (active) in experiment [5]. Also, the log fold change Tl+ flux in the experiment on F380Y was 0.0111 (inactive); with F380Y/beta1, -0.0102 (inactive); in the experiment with F380Y/beta2Delta, 0.02 (inactive); with F380Y/beta4, 0.0293 (inactive); in experiment [7], 0.111 (active); with R275C, -0.011 (inactive). The log fold change Tl+ flux in the experiment on R275C/beta1 is -0.021 (inactive); with R275C/beta2Delta, 0.0194 (inactive); in the experiment on R275C/beta4, 0.0168 (inactive); with R275C/Slo1WT/beta2 it was 0.00126 (inactive).

As for `CCC(=O)NS(=O)(=O)c1ccc(-c2c(-c3ccccc3)noc2C)cc1`, the parasite load remaining in experiment [2] was 75.3% (inactive). Moreover, in experiment [2], the viability came to 68.9%. The results for the z-score in experiment [10] and in [9] were 1.11 (inactive) and 0.78 (inactive), respectively. The mean signal in experiment [1] was 273 (inactive). In addition, the results for the fold change in [8] (setting [11]) and in experiment [8] (setting [12]) were 0.873 (inactive) and 1.74, respectively. For the same molecule, the results for the cell count in experiment [8] (setting [13]) and in experiment [8] (setting [14]) were 9000 and 10300, respectively. The log fold change Tl+ flux is 0.0552 (inactive) in the experiment with F380Y; 0.000846 (inactive) in the experiment on F380Y/beta2Delta; 0.0287 (inactive) in [7]; 0.0383 (inactive) with R275C; -0.00911 (inactive) in the experiment on R275C/beta1; -0.00297 (inactive) in the experiment on R275C/beta2Delta.

Regarding `N[C@@H](C(=O)N[C@@H]1C(=O)N2C(C(=O)O)=C(CSc3cn[nH]n3)CS[C@H]12)c1ccc(O)cc1` (tested in a mixture with another compound), the parasite load remaining in experiment [2] was 100% (inactive). In experiment [2], the viability came to 72.4%. In addition, the fluorescence ratio was 1.06 (inactive) in [3] and 1.01 (inactive) in experiment [6]. In addition, the inhibition in [4] was 21.8% (active); in experiment [5] it was 56.1% (active). Further, the log fold change Tl+ flux is 0.0279 (inactive) in the experiment on F380Y; -0.0559 (inactive) with F380Y/beta1; 0.00568 (inactive) with F380Y/beta2Delta; -0.0478 (inactive) in the experiment with F380Y/beta4; 0.0418 (inactive) in [7]; -0.0506 (inactive) in the experiment with R275C. For the same molecule, the log fold change Tl+ flux with R275C/beta1 is 0.00628 (inactive); in the experiment on R275C/beta2Delta, 0.0029 (inactive); in the experiment with R275C/beta4, -0.00667 (inactive); in the experiment on R275C/Slo1WT/beta2, 0.00247 (inactive).

A word on the viability: it is a read-out of living cells in per cent, often relative to untreated cells. A word on the inhibition: it is the change of the read-out against control, counted positive when it falls.

The values are drawn from PubChem BioAssay.
